Compound activity (PubChem)
This is a sample that favours compounds with a hit; in the whole collection about 3.1% have one here.
RAD54 inh: inhibitors of human RAD54 branch migration, primary screen, biochemical, fluorescence, single point | DNA repair and recombination protein RAD54-like (Homo sapiens), Q92698 | RAD54 Holliday junction branch migration, FAM/BHQ fluorescence | inhibition, % at 10.4 µM | 360,000 compounds, 0.14% hits | AID 602329, 2012;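 active means mean normalized replicate activity at least 40 and at least half of replicates scoring 40 or more; inconclusive means only one of the two criteria met; inactive means mean below 40 and under half of replicates reaching 40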;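 further: 0% = median of neutral control wells and 100% = median of positive control wells; inhibitors cause a drop in the FAM fluorescence signal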
GSIS activator: GLuc luminescence reporter in INS-1E cells, primary screen for activators of glucose-dependent secretion of insulin; INS-1E GLuc reporter insulin secretion, 2-3 h; activation, % at 16.6 µM; 370,000 compounds, 0.61% hits;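 active means lowest replicate activation of at least 40%, so every replicate reaches that level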;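 further: 0% = median of neutral control wells and 100% = median of IBMX positive control wells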
dFosB act-1: activators of delta FosB homodimer, primary screen, biochemical, fluorescence polarization, TAMRA-CDK5 oligo, single point; 340,000 compounds, 0.99% hits; AID 493131, 2011; purified delta FosB; percent of positive-control signal above neutral wells; Protein FosB (Mus musculus), P13346; activation, % at 25 µM;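 active means mean activation above about 17%, with every replicate also reaching it, limit read from the data, passing the limit was not always enough; inconclusive means only one of the two conditions met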
Target sequence (P13346 whole entry, looked up): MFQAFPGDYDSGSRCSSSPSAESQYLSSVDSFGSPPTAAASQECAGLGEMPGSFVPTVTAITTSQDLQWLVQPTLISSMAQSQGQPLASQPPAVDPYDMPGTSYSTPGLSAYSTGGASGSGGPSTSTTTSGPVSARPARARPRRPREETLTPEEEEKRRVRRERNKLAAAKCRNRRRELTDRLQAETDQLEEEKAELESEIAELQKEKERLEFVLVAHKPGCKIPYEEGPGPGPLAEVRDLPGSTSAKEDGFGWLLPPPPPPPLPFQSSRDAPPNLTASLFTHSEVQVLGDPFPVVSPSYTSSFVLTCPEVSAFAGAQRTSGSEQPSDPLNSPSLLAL
RAD52 inh: RAD52 DNA annealing inhibitors, primary screen, biochemical, FRET, single point, set 2; DNA repair protein RAD52 homolog (Homo sapiens), P43351; inhibition, % at 18.7 µM; 360,000 compounds, 0.46% hits; recombinant RAD52 DNA annealing, FRET fluorescence; AID 651710, 2012;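 active means every replicate showing at least 50% inhibition; inconclusive means mean inhibition at least 50% but not in every replicate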
MLL AF4-AF9 inh: inhibitors of AF4 peptide binding to AF9, primary screen, biochemical, AlphaScreen, biotin-AF4 peptide, FLAG-AF9, single point; Protein AF-9 (Homo sapiens), P42568; inhibition, % at 10 µM; 350,000 compounds, 0.47% hits;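 active means every replicate reaching a set inhibition limit, whatever the replicate mean, cut at about 25% in these data; inconclusive means mean inhibition reaches that limit but some replicates miss it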;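 further: 0% = plate neutral control median and 100% = total signal loss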
DENV2 CPE: inhibitors of DENV2 cytopathic effect, primary screen, cell-based, plate reader, single concentration. DENV2-infected cells, cytopathic effect rescue. CPE inhibition, % at 9.99 µM. 350,000 compounds, 1.7% hits. AID 651640, 2012; in the data active means CPE inhibition above about 20%, passing the limit was not always enough; inconclusive means no clear call, values can overlap the other calls; tested in BHK-21 cells;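 further: 0% = median of neutral control wells and 100% = median of positive control wells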
dFosB act-2: activators of mouse delta FosB DNA binding, confirmation, biochemical, fluorescence polarization, TAMRA-CDK5 oligo, cherry-picked samples; 2,400 tested, under 10 active; AID 588690, 2011; shares compounds with dFosB act-1; purified delta FosB; normalised: neutral wells 0, positive control 100; activation, % at 24.9 µM;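 active means highest replicate activation at or above 34% and every replicate reaching that threshold; inconclusive means meets only one of the two criteria; inactive means meets neither criterion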;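 further: higher polarization means more probe DNA bound by delta FosB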
* hit, by the source's call; ? = inconclusive; nt = not tested or not shown.

SMILES	RAD54 inh	GSIS activator	dFosB act-1	RAD52 inh	MLL AF4-AF9 inh	DENV2 CPE	dFosB act-2
CCCNC(=O)C[C@@H]1CC[C@@H]2[C@H](COc3ccc(NC(=O)Nc4cccc(C)c4)cc3C(=O)N2C)O1	-21	6	nt	6	4	0	nt
CCCNC(=O)N1C[C@@H]2N[C@H](C1)C2c1ccc(-c2cccc(OC)c2)cc1 (stereo partly specified)	nt	-4	nt	20	-1	2	nt
O=C(NCC1CCCO1)c1ccc2c(=O)n(Cc3cccc(Br)c3)c(=S)[nH]c2c1 (stereo unspecified)	-15	5	44*	6	0	nt	-4
CNc1cccc(-c2ccccc2C(C)=O)n1	-8	nt	nt	-4	0	8	nt
CCNc1nc(NC(C)CC)nc(Oc2ccc(=O)[nH]n2)n1 (stereo unspecified)	1	-3	-4	-10	-59	0	nt
Cc1cc(NC(=O)CSc2nc(N)c(NC(=O)c3ccc(F)c(F)c3)c(=O)[nH]2)no1	3	-17	57*	-6	-2	-10	5
C[C@@H]1CCCCO[C@H](CN(C)C(=O)Nc2ccc(C(F)(F)F)cc2)[C@@H](C)CN([C@@H](C)CO)C(=O)c2cc(NC(=O)c3ccccc3)ccc2O1	-10	2	nt	-20	-10	-2	nt
CCOc1cccc(-c2c(C(=O)N/N=C/c3ccc(C)s3)nnn2-c2nonc2N)c1	-19	nt	-2	-11	-6	-3	nt
Nc1nc(SCC(=O)Nc2ccc(C(F)(F)F)cc2)[nH]c(=O)c1NC(=O)c1ccc(F)c(F)c1	-12	-8	50*	-2	-1	8	-1
C[C@@H]1CCCCO[C@H](CN(C)C(=O)c2ccncc2)[C@H](C)CN([C@@H](C)CO)C(=O)c2cc(NS(=O)(=O)c3cn(C)cn3)ccc2O1	4	32	nt	6	0	1	nt
CC(=O)Nc1ccc(NC(=O)Cn2c(=O)n(-c3ccc(F)cc3)c(=O)c3oc4ccccc4c32)cc1	nt	-5	21*	-13	8	-4	1
CC(=O)Nc1ccc(/C(C)=N/NC(=O)c2ccc(COc3ccccc3Cl)o2)cc1	-10	24	31*	-17	1	-8	-2
COc1ccc(N(CC(=O)NC2CCCCCC2)S(=O)(=O)c2ccc(C)cc2)cc1OC	1	7	27*	-13	-1	10	-1
COc1ccc(CN2C[C@H](O)COC[C@@H]3O[C@H](CC(=O)NCc4ccncn4)CC[C@H]32)cc1	-4	18	nt	-7	0	?	nt
O=C(c1ccncc1)N1CC2(C1)[C@H](c1ccccc1)[C@H](CO)N2CC1CC1	nt	1	nt	-7	-3	-1	nt
O=C(Nn1c(C2CCCCC2)nc2ccccc2c1=O)c1ccc([N+](=O)[O-])cc1Cl	nt	-31	43*	nt	nt	nt	3
CC=Cc1ccc2n(c1=O)C[C@@H]1[C@@H](CO)[C@H](C(=O)N[C@H](C)c3ccccc3)[C@H]2N1Cc1ccccc1 (mixture of isomers)	nt	-15	nt	-5	1	-7	nt
C[C@H](CO)N1C[C@H](C)[C@@H](CN(C)C(=O)C2CCCCC2)OCCCC[C@H](C)Oc2ccc(NC(=O)Nc3cccc4ccccc34)cc2C1=O	-5	5	nt	-9	-4	14	nt
O=C(Nc1ccc(Oc2ccc3c(c2)C(=O)N(c2ccc(O)cc2)C3=O)cc1)c1cccs1	nt	34	61*	nt	nt	nt	-4
CCOC(=O)c1c(CNCCN(CC)CC)n(C)c2cc(Br)c(OC)cc12	nt	-7	24*	nt	nt	nt	?
COc1ccc(NC(=O)NNC(=O)COc2ccc3cc(Br)ccc3c2)cc1OC	6	10	144*	-1	1	-5	6
O=C(NC1CCCCC1)N1CC(=O)N2[C@@H](CO)[C@H](c3ccc(-c4cccnc4)cc3)[C@@H]2C1	nt	11	nt	-11	-13	14	nt
C[C@H](CO)N1C[C@H](C)[C@H](CN(C)C(=O)C2CCCCC2)OCCCC[C@H](C)Oc2ccc(NC(=O)Nc3cccc4ccccc34)cc2C1=O	-2	17	nt	2	-1	9	nt
